Assay [1] concerns the target ATP-dependent 6-phosphofructokinase (Trypanosoma brucei brucei) (UniProt O15648). Put plainly: qHTS Assay to Find Inhibitors of T. brucei phosphofructokinase: hit validation (AID 492961).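 Further: luminescence reports ADP formed as PFK phosphorylates fructose-6-phosphate with ATP; on the % scale 0 is the no-effect control and ±100 the full control effect.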 The essentials: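 Percent activity derived from corrected luminescence, normalized between 0x and 1x enzyme controls, then fitted to concentration-response curves. Conditions: 1.25 nM PFK, 0.1 mM ATP, 0.5 mM F6P, 45 min RT.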

Assay [2] has as its target Luciferin 4-monooxygenase (Photinus pyralis) (UniProt P08659). Put plainly: Biochemical firefly luciferase enzyme assay for NPC (AID 624030). Further: nearly all actives have a fitted effect of over 70% in size. Further: potency means the concentration at half of the fitted maximal effect. Put shortly: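 Counter-screen for direct inhibition of the luciferase enzyme by approved-drug library compounds, run at 10 nM enzyme in 50 mM Tris acetate (final). Luminescence was read within 5 min of enzyme-buffer addition and normalized to PTC124 versus DMSO (0%).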

Assay [3] in a line: qHTS profiling for inhibitors of Plasmodium falciparum proliferation (AID 504749). Further: potency means the concentration at half of the fitted maximal effect.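 On activity, negative = inhibition: 0% = DMSO vehicle and full inhibition = artemisinin control.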 On all read-outs here: nearly all actives have a fitted effect of over 60% in size. To be noted: P. falciparum in erythrocytes, SYBR Green DNA, 72 h; for activity, negative = inhibition: at 28.7 µM (top of the series). The essentials: (§1)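 Fluorescence of SYBR Green-bound parasite DNA, read at 485/535 nm, served as the growth measure. Infected erythrocytes were cultured with compound 72 h; artemisinin (0.29 uM) and DMSO wells defined the normalization range.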
On the technique in general: qHTS replaces the single test concentration by a dilution series.

In assay [4] the test system is CP185. The description is as above. Particulars: P. falciparum in erythrocytes, SYBR Green DNA, 72 h; series mostly up to 28.7 µM. The essentials:
as §1

In assay [5] the test system is CP192. The assay is described as above. To be noted: P. falciparum in erythrocytes, SYBR Green DNA, 72 h; series mostly up to 28.7 µM. The essentials:
as §1

For assay [6], the system named is CP211. The assay is described as above. Particulars: P. falciparum in erythrocytes, SYBR Green DNA, 72 h; series mostly up to 28.7 µM. The essentials:
as §1

In assay [7] the test system is CP238. Described as above. To be noted: P. falciparum in erythrocytes, SYBR Green DNA, 72 h; series mostly up to 28.7 µM. The essentials:
as §1

Assay [8] relates to CP252. The assay is described as above. Particulars: P. falciparum in erythrocytes, SYBR Green DNA, 72 h; series mostly up to 28.7 µM. Put shortly: as §1
In assay [9] the test system is CP262. Described as above. To be noted: P. falciparum in erythrocytes, SYBR Green DNA, 72 h; series mostly up to 28.7 µM. The essentials: as §1
Assay [10] deals with CP265. The description is as above. Particulars: P. falciparum in erythrocytes, SYBR Green DNA, 72 h; series mostly up to 28.7 µM. Put shortly:
as §1

Assay [11] deals with CP269. Described as above. To be noted: P. falciparum in erythrocytes, SYBR Green DNA, 72 h; series mostly up to 28.7 µM. The essentials: as §1
Assay [12] relates to CP286. Described as above. To be noted: P. falciparum in erythrocytes, SYBR Green DNA, 72 h; series mostly up to 28.7 µM. Put shortly:
as §1

Assay [13] relates to CP315. Described as above. Particulars: P. falciparum in erythrocytes, SYBR Green DNA, 72 h; series mostly up to 28.7 µM. The essentials: as §1
The test system of assay [14] is CP329. The description is as above. Particulars: P. falciparum in erythrocytes, SYBR Green DNA, 72 h; series mostly up to 28.7 µM. Put shortly:
as §1

In assay [15] the test system is DFO2036. The description is as above. Particulars: P. falciparum in erythrocytes, SYBR Green DNA, 72 h; series mostly up to 28.7 µM. Put shortly:
as §1

In assay [16] the test system is Dd2. Described as above. Particulars: P. falciparum in erythrocytes, SYBR Green DNA, 72 h; series mostly up to 28.7 µM. Put shortly:
as §1

Assay [17] concerns ECU. Described as above. To be noted: P. falciparum in erythrocytes, SYBR Green DNA, 72 h; series mostly up to 28.7 µM. The essentials: as §1
For assay [18], the system named is FAB9. Described as above. Particulars: P. falciparum in erythrocytes, SYBR Green DNA, 72 h; series mostly up to 28.7 µM. The essentials: as §1
For assay [19], the system named is JCK. The assay is described as above. To be noted: P. falciparum in erythrocytes, SYBR Green DNA, 72 h; series mostly up to 28.7 µM. The essentials: as §1
The subject of assay [20] is N140. The description is as above. Particulars: P. falciparum in erythrocytes, SYBR Green DNA, 72 h; series mostly up to 28.7 µM. Put shortly: as §1

Inconclusive results are not listed. Unmarked numbers belong to inactive results. Calls of active or inactive are those of the source. The call rests on the fitted dose curve; in most records, active means well fitted curve in the direction sought with a large enough effect; inconclusive means small, poorly fitted or top-dose-only effect, or another doubt; inactive means no such curve, though single readings can be large; an effect the other way counts as inactive or inconclusive.

Chain of ATP-dependent 6-phosphofructokinase (Trypanosoma brucei brucei) (O15648 whole entry, looked up): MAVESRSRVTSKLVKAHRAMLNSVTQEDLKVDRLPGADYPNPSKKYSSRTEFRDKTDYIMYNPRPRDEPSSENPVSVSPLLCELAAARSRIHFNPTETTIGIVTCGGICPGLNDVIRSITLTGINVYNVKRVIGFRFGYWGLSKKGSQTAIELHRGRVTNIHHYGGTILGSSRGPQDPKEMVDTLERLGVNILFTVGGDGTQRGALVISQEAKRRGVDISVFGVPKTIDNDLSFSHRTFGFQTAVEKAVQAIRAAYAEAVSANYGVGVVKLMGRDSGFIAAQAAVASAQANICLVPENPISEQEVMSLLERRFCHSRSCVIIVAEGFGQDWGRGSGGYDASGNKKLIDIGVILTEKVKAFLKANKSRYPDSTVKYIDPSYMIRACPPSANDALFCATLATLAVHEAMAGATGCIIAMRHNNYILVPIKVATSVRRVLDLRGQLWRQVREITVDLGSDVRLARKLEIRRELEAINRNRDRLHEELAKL
Chain of Luciferin 4-monooxygenase (Photinus pyralis) (P08659 whole entry, looked up): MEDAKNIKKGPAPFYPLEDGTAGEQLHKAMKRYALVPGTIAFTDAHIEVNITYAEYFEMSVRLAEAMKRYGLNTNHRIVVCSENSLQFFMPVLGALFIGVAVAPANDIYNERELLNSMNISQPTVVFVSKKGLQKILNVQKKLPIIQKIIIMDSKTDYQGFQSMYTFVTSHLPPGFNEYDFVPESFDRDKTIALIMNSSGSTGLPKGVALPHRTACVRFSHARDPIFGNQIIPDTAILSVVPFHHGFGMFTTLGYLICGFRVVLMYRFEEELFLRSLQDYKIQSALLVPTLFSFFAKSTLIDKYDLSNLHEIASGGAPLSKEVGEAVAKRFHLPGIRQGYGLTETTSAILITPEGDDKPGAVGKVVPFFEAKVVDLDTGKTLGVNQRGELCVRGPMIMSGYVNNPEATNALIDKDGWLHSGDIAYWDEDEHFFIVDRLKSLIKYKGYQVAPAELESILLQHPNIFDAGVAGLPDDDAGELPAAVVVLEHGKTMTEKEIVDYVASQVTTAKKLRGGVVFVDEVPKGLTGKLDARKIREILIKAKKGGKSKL

In the case of `C=C1NC(=O)c2cc(CN(C)c3ccc(C(=O)N[C@@H](CCC(=O)O)C(=O)O)s3)ccc2N1`, the Potency entry in assay [1], in assay [2], in assay [4], in [5], in assay [6] and in [7] was “inactive” each time. Moreover, the Potency result in assay [8], in [9], in assay [10], in [11], in [12] and in assay [13] was “inactive” in each case. Besides, the Potency entry in assay [14], in [15], in [16], in assay [17], in [18] and in assay [19] was “inactive” throughout. In addition, in assay [20], the Potency result is “inactive”. Besides, the activity, negative = inhibition is 2.89% in assay [3] (parasite line A) and 4.82% in assay [3] (parasite line B).
In the case of `CCC(=O)O[C@]1(C(=O)CCl)[C@@H](C)CC2C3C[C@H](F)C4=CC(=O)C=CC4(C)[C@@]3(F)C(O)CC21C` (some centres undefined), the Potency entry in assay [1], in [2] and in assay [18] was “inactive” in each case. Besides, the Potency was 12.6 µM (active) in assay [3] (parasite line A); 11.2 µM (active) in assay [3] (parasite line B); 11.2 µM (active) in assay [4]; 9.53 µM (active) in assay [6]; 8.91 µM (active) in assay [7]; 8.91 µM (active) in [8]. The Potency in [9] was 9.53 µM (active); in assay [10], 8.91 µM (active); in assay [11], 12 µM (active); in [12] it was 10 µM (active); in assay [14], 15.1 µM (active); in assay [15], 11.2 µM (active). Besides, the Potency is 7.94 µM (active) in assay [16], 3.55 µM (active) in [17] and 6.31 µM (active) in assay [20].
`N#C/C(=C1/SCC(c2ccccc2Cl)S1)n1ccnc1` (centres undefined): the Potency result in assay [1], in assay [2], in [4], in [5], in assay [6] and in assay [7] was “inactive” in each case. Also, the Potency entry in assay [8], in [9], in assay [10], in assay [11], in assay [12] and in [13] was “inactive” throughout. The Potency result in [14], in assay [15], in [16], in assay [18] and in assay [19] was “inactive” in each case. Also, the activity, negative = inhibition in assay [3] (parasite line A) was -5.78%; in assay [3] (parasite line B), -14.7%.
For `CCOC(=O)C(CCc1ccccc1)NC(C)C(=O)N1Cc2cc(OC)c(OC)cc2CC1C(=O)O` (centres undefined), the Potency result in assay [1], in assay [2], in assay [4], in assay [5], in assay [6] and in assay [7] was “inactive” in each case. Moreover, the Potency entry in assay [8], in [9], in [10], in [11], in assay [12] and in assay [13] was “inactive” throughout. The Potency result in assay [14], in [15], in assay [16] and in [18] was “inactive” throughout. Also, the results for the activity, negative = inhibition in assay [3] (parasite line A) and in assay [3] (parasite line B) were -6.17% and -28.7%, respectively. Moreover, the Potency in assay [17] was 5.01 µM (active); in assay [20], 3.55 µM (active).
As to `O=C(O)Cc1sc(-c2ccc(Cl)cc2)nc1-c1ccccc1`, the Potency entry in assay [1], in assay [4], in [5], in assay [6], in assay [7] and in assay [8] was “inactive” in each case. Moreover, the Potency result in assay [9], in [10], in [11], in [12], in assay [13] and in [14] was “inactive” throughout. Besides, the Potency entry in assay [15], in assay [16], in assay [17], in assay [18], in assay [19] and in [20] was “inactive” throughout. Further, the Potency in [2] was 25.6 µM (active). The activity, negative = inhibition is 4.11% in assay [3] (parasite line A) and -3.92% in assay [3] (parasite line B).

(Values after PubChem BioAssay (NCATS).)
